# Source: PubChem (National Center for Advancing Translational Sciences (NCATS))
# D1 potentiator = enhances dopamine response at the human D1 receptor; HEK293 TREx D1 cells, calcium flux, dopamine EC20 potentiation; 360,000 tested, 0.036% active; P21728; AID 504651; potentiation, % at 10 µM; in the data active means potentiation above about 30%
# Target sequence (P21728 whole entry, looked up): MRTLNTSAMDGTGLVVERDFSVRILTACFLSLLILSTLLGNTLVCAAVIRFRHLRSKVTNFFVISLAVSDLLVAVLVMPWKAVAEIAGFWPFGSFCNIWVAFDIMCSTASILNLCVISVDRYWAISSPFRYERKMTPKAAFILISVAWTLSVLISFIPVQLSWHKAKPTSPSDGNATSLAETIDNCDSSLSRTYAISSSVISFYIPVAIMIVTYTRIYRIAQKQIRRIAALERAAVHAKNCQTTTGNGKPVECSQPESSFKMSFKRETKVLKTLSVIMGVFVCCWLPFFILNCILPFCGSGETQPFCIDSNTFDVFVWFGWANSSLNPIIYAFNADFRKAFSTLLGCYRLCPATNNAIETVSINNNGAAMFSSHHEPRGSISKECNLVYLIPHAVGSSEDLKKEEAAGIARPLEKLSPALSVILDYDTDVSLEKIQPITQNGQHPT
# D1 antagonist = antagonists of human D1 dopamine receptor; P21728; HEK293 TREx D1 cells, calcium flux, dopamine EC80; hits give low values; activity change, negative = inhibition, % at 10 µM; 360,000 tested, 3.2% active; AID 504652; in the data active means activity change below about -30%
#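 Using tetracycline-induced force-coupled D1 Hek293 cells and a calcium dye, signals were followed for 180 s after compound, then for 180 s after EC80 dopamine, to detect inhibitors.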
# TRHR PAM = TRH receptor (human) allosteric enhancement | P34981 | enhancement, % at 2 µM | AID 493056 | TRHR cells, fluo-8 calcium fluorescence, EC20 TRH enhancement | 360,000 tested, 0.66% active; in the data active means enhancement above about 30%
#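 TRHR-expressing cells loaded with fluo-8 calcium dye were read kinetically (ex 480/em 530) during compound addition, then stimulated with an EC20 of TRH (10 nM final). Enhancement of the Gq-mediated intracellular calcium response was scored.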
# TRHR agonist = TRH receptor (human) agonism | TRHR cells, calcium flux fluo-8, FDSS agonist mode | 360,000 tested, 0.18% active | P34981 | activation, % at 2 µM | AID 493084
#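 In this calcium-flux screen, cells bearing human TRHR are dye-loaded with fluo-8, baselined for 10 cycles, then exposed to library compounds; positive kinetic calcium responses during the agonist phase mark hits, with TRH as control.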
# D1 ag = activates the human D1 dopamine receptor. P21728. HEK293 T-REx D1 cells, calcium flux, agonist mode. activation, % at 2 µM. 360,000 tested, 1% active. AID 504660
#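 Inducible HEK293 T-REx D1 cells, force-coupled to calcium signalling, were plated at 4000 cells/well with tetracycline and held overnight at 30 C. After no-wash calcium dye loading, compound-evoked calcium rise over 180 s flagged agonists.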
# A number is an active result; - = inactive; . = no result shown; ! = not active in a repeat. Sampled rows, rich in hits. Any-hit rate of the full collection: about 4.7%. Unless noted, no stated cut-off is given here; in the data, active means activation above about 30%; inactive means the rest.
SMILES,D1 potentiator,D1 antagonist,TRHR PAM,TRHR agonist,D1 ag
Oc1c(C=C2N=c3ccccc3=N2)sc(=S)n1-c1ccc(F)cc1,-,-,-,-,-
CCc1ccc(C(=O)COC(=O)C(Cc2ccccc2)NC(=O)C2CCC(C)CC2)cc1 (stereo unspecified),-,-31,-,-,-
CCC(=NCc1ccco1)c1c(C(F)(F)F)[nH]n(-c2nc3ccccc3s2)c1=O,-,-,-,-,-
O=S(=O)(NCc1ccccc1)c1ccc(-c2cnc(C3CC3)o2)cc1,-,-38!,-,-,-
O=C(CCC1N=C2c3ccccc3N=C(SCc3cccc(F)c3)N2C1=O)NC1CCCCC1 (stereo unspecified),-,-,-,-,-
CCN1CCc2nc3sc(C(=O)c4ccccc4)c(N)c3cc2C1,-,-,-,-,-
N#Cc1cc(Cl)c(N2CCOCC2)cc1C#N,-,.,-,-,-
CCOC(=O)c1c(C)c(C(=O)NCc2ccc(Cl)cc2)c(C)n1C,-,-,34.8,-,-
CCCCC(=O)NNC(=S)NC(=O)c1ccc([N+](=O)[O-])cc1,-,-,-,-,-
CCc1ccc(OCC(=O)NNC(=O)CNC(=O)c2ccc(Br)o2)cc1,-,-,-,-,-
O=C(NCCN1CCCCC1)c1ccc(Cn2c(SCc3cccc(F)c3)nc3cccnc32)cc1,-,-,-,-,-
CCNC(=S)Nc1cc(OC)c(NC(=O)c2ccco2)cc1OC,-,-,-,-,-
CC1=CC(=C(C#N)c2nc3ccccc3s2)C=C(C)N1Cc1ccco1,-,-,-,-,44
COC(=O)c1scc(-c2ccc(C)cc2)c1S(=O)(=O)Nc1cc(C)ccc1OC,-,-,-,-,-
Cc1ccc(NC(=O)CCSc2nc(-c3ccco3)cc(C(F)(F)F)n2)cc1F,-,-,-,-,-
Cc1ccc(/C=C2\Oc3c(ccc(O)c3CN3CCN(C)CC3)C2=O)cc1,-,-,-,-,40
Cc1cccc(CSCc2ccc(C(=O)NC3CCCC3)o2)c1,-,-46,-,-,-
Cc1ccc2c(c1)C(c1ccc(F)cc1)N(C(=O)c1ccc(S(=O)(=O)N3CCCCC3)cc1)CC(=O)N2 (stereo unspecified),-,-,-,-,-
Cc1ccc(S(=O)(=O)NCCSc2nnnn2-c2ccccc2)cc1,-,-,-,-,-
O=C(NCC(c1ccco1)N1CCCCC1)c1ccc(S(=O)(=O)Nc2ccccc2)cc1 (stereo unspecified),-,-,-,-,-
CC(C)c1ccc(NC(=O)CN(Cc2ccccc2)S(C)(=O)=O)cc1,-,-,-,-,42
C=CCn1c(COc2ccc(OC)cc2)nc2ccccc21,-,-35,-,-,-
Cc1[nH][nH]c(=O)c1C(c1ccc(-c2ccc(Cl)cc2Cl)o1)c1c(C)[nH][nH]c1=O,-,-,-,-,55
CCOc1ccc(-n2cc(-c3ccccc3)c3c(N4CCC(C)CC4)ncnc32)cc1,-,-,-,-,-
NC(=O)CSc1nc2c(sc(=S)n2-c2ccccc2)c(=O)[nH]1,-,-38,-,-,-
SMILES,D1 potentiator,D1 antagonist,TRHR PAM,TRHR agonist,D1 ag
CCOc1ccc(NC(=O)NC(C)c2c(-n3cccc3)sc3c2CCN(CC)C3)cc1 (stereo unspecified),-,-,31,-,43
CCOc1ccc(C(=O)NCCS(=O)(=O)N2CCN(c3cccc(Cl)c3)CC2)cc1,-,-,-,-,-
O=S(=O)(Nc1cccc2ccccc12)c1cccc2ccccc12,-,-43,-,-,-
CCOCCCNC(=O)c1cn(CC)c2ccc(S(=O)(=O)N3CCC(C)CC3)cc2c1=O,-,-34,-,-,-
CCOCCCN(Cc1ccco1)C(=O)c1cc2c(s1)-c1c(C)cccc1OC2,-,-,-,-,-
CCCCOc1ccc(C(=O)NCC(=O)NCCOc2ccc(C)cc2)cc1,-,-,32,-,-
COc1ccc(S(=O)(=O)N2CCN(Cc3ccc4c(c3)OCO4)CC2)cc1C,-,-,-,-,-
Cc1ccc(Cl)c(OCCN2CCc3ccccc3C2)c1,-,-39.7,-,-,-
Cc1c(C(=O)Nc2ccc(S(=O)(=O)N(C)C3CCN(C)CC3)cc2)oc2ccccc12,-,-,-,-,32
COc1cc(C)ccc1OCc1cc(C(=O)N2CCCCCCC2)no1,-,-,39.1,-,-
